Data from PubChem BioAssay (Tox21).
Results filed as inconclusive are left out. Calls of active or inactive are those of the source. Unless noted, the call rests on the fitted dose curve; in most records, active means well fitted curve in the direction sought with a large enough effect in the repeat runs; inconclusive means weak or mixed curves; inactive means no such curve, though single readings can be large; an effect the other way counts as inactive or inconclusive.

Legend:
[1] = qHTS assay to identify small molecule agonists of the vitamin D receptor (VDR) signaling pathway - cell viability counter screen (AID 743224); further: nearly all actives have a fitted effect of over 50% in size; further: potency means the concentration at half of the fitted maximal effect
Summary of the method: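 Cytotoxicity counter screen: VDR-bla cells, 16 h compound exposure at 37C, 5% CO2; CellTiter-Glo luminescence, 30 min RT, same wells as bla read.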

[2] = qHTS assay to identify small molecule agonists of the NFkB signaling pathway (AID 1159509; active means well fitted curve in the direction sought with a large enough effect in the signal ratio in the repeat runs, not every such curve was filed as active; the % refers to the signal ratio; further: series mostly up to about 61 µM; on the % scale 0 is the no-effect control and ±100 the full control effect)
Summary of the method: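 Beta-lactamase reporter assay run in quantitative high-throughput format on an NF-kB-responsive ME-180 line, with 5 hr compound treatment and a FRET-based blue/green fluorescence readout.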

[3] = qHTS assay to identify small molecule agonists of the endoplasmic reticulum stress response signaling pathway (AID 1159516; active means well fitted activation curve with a large enough effect in the signal ratio in the repeat runs, not every such curve was filed as active; the % refers to the signal ratio; further: on the % scale 0 is the no-effect control and ±100 the full control effect)
Summary of the method: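 HeLa ESRE-bla reporter line; cpd 5 h, 37 C/5% CO2; LiveBLAzer B/G FRET substrate 2 h RT; ex 405, em 460/530 nm.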

[4] = qHTS assay to identify small molecule agonists of the AP-1 signaling pathway - cell viability counter screen (AID 1159525; calls by dose curve; further: nearly all actives have a fitted effect of over 55% in size)
Summary of the method: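 Each titration point was normalised to DMSO and tetra n-octyl ammonium bromide controls. The read was Cell Titer Glo luminescence after 30 min at RT, following 5 h compound exposure of ME-180 AP-1-bla cells at 37 °C.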

[5] = biological target: Retinoic acid receptor RXR-alpha (Homo sapiens) (UniProt P19793); experiment: qHTS assay to identify small molecule agonists of the RXR signaling pathway (AID 1159527; calls by dose curve; further: on the % scale 0 is the no-effect control and ±100 the full control effect; nearly all actives have a fitted effect of over 35% in size)
Sequence of Retinoic acid receptor RXR-alpha (Homo sapiens) (P19793 whole entry, looked up): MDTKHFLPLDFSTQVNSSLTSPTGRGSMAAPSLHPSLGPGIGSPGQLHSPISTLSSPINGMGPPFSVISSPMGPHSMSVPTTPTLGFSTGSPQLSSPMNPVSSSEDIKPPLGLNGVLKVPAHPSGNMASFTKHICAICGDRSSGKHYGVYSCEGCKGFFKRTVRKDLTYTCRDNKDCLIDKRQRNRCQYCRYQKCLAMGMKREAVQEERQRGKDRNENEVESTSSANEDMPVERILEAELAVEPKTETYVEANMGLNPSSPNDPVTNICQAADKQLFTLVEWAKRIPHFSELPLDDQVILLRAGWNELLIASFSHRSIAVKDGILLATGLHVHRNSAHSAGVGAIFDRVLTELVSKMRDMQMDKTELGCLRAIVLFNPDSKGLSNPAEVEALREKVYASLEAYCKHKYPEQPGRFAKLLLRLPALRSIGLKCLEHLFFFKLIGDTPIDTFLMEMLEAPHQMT
Summary of the method: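 Agonist mode; 9-cis retinoic acid positive control. HEK 293T UAS-bla reporter cells, 2% charcoal-stripped FBS, 16 hr compound exposure at 37 C/5% CO2. LiveBLAzer B/G FRET substrate 2 hr RT; ex 405, em 460/530 nm.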

[6] = qHTS assay to identify small molecule antagonists of the retinoid acid receptor (RAR) signaling pathway - cell viability counter screen (AID 1159551); further: on the % scale 0 is the no-effect control and ±100 the full control effect; nearly all actives have a fitted effect of over 35% in size
Summary of the method: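 C3RL4 RARE-luciferase line; cpds + retinol 1 uM final, 6 h, 37 C/5% CO2; CellTiter-Glo ATP luminescence, 30 min RT.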

[7] = qHTS assay to identify small molecule antagonists of the retinoic acid receptor (RAR) signaling pathway (AID 1159552; further: nearly all actives have a fitted effect of over 50% in size; further: potency means the concentration at half of the fitted maximal effect)
Summary of the method: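 Luminescence from a RARE luciferase reporter in C3RL4 cells served as read-out. Cells received compounds together with 1 uM final retinol and incubated 6 hr at 37 C before detection reagent was added for 30 min at room temperature.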

[8] = qHTS assay to identify small molecule agonists of the retinoic acid receptor (RAR) signaling pathway (AID 1159553); further: potency means the concentration at half of the fitted maximal effect
Summary of the method: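 RARE-luc C3RL4 cells; overnight attachment 37 C/5% CO2; compound (DMSO) 6 hr; luciferase reagent, 30 min RT; luminescence read-out.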

[9] = qHTS assay to identify small molecule antagonists of the vitamin D receptor (VDR) signaling pathway - cell viability counter screen (AID 743225); further: nearly all actives have a fitted effect of over 50% in size; further: potency means the concentration at half of the fitted maximal effect
Summary of the method: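 Viability counter screen run in the same wells as the beta-lactamase reporter assay: HEK 293T VDR-UAS-bla cells, 16 h compound exposure at 37C with 3 nM (final) 1-alpha,25-dihydroxyvitamin D3. CellTiter-Glo luminescence, 30 min, room temperature.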

[10] = qHTS assay to identify small molecule antagonists of the retinoid-related orphan receptor gamma (ROR-gamma) signaling pathway - cell viability counter screen (AID 1159520); further: on the % scale 0 is the no-effect control and ±100 the full control effect; nearly all actives have a fitted effect of over 50% in size
Summary of the method: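 Tet-on ROR gamma CHO cells (1,000/well) were plated 4 hr, given compounds in DMSO for 2 hr at 37 C, then induced with 1 uM final doxycycline for 16 hr. Viability was read as ATP by CellTiter-Glo luminescence after 30 min.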

[11] = biological target: Nuclear receptor ROR-gamma (Homo sapiens) (UniProt P51449); experiment: qHTS assay to identify small molecule antagonists of the retinoid-related orphan receptor gamma (ROR-gamma) signaling pathway (AID 1159521; further: nearly all actives have a fitted effect of over 50% in size; further: potency means the concentration at half of the fitted maximal effect)
Summary of the method: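 Luminescence readout (ONE-Glo, 30 min RT) after 16 h doxycycline induction; loss of signal scored as antagonism. CHO cells with TET-inducible RORγ and RORE-LUC reporter; compounds added 2 h before 1 uM final doxycycline.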

[12] = qHTS assay to identify small molecule agonists of the AP-1 signaling pathway (AID 1159526; calls by dose curve; further: on the % scale 0 is the no-effect control and ±100 the full control effect)
[13] = qHTS assay to identify small molecule agonists of the RXR signaling pathway - cell viability counter screen (AID 1159529); further: nearly all actives have a fitted effect of over 50% in size; further: potency means the concentration at half of the fitted maximal effect
Summary of the method: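 Luminescence from CellTiter-Glo (30 min, RT) measured viability in the same wells as the beta-lactamase reporter readout. Cells: GeneBLAzer RXR-alpha HEK 293T, 2% charcoal-stripped FBS. Compound exposure 16 hr, 37 C.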

[14] = qHTS assay to identify small molecule agonists of the endoplasmic reticulum stress response signaling pathway - cell viability counter screen (AID 1159517; calls by dose curve)
Summary of the method: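 Cytotoxicity of test compounds toward ESRE-bla HeLa cells was assessed after 5 hr exposure. The luminescent CellTiter-Glo signal was measured 30 min after reagent addition.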

[15] = qHTS assay to identify small molecule antagonists of the estrogen related receptor (ERR) signaling pathway - cell viability counter screen (AID 1224818); further: series mostly up to about 46 µM; on the % scale 0 is the no-effect control and ±100 the full control effect
Summary of the method: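 Fluorescence from CellTiter-Fluor, read 30 min after reagent addition at 37 C, measured viability of ERR cells exposed to compounds for 17.5 h. Cells had settled 6 h before dosing.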

[16] = qHTS assay to identify small molecule antagonists of the estrogen related receptor (ERR) signaling pathway (AID 1224819)
Summary of the method: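 Luminescence readout (One-Glo, 30 min, RT) of ERR cell line after 18 h compound exposure at 37 C; cells seeded 2,000/well, pre-incubated 6 h, compounds pinned from DMSO stocks.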

[17] = qHTS assay to identify small molecule agonists of the estrogen related receptor (ERR) signaling pathway (AID 1224820); further: on the % scale 0 is the no-effect control and ±100 the full control effect
Summary of the method: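 Following a 6 h settling period, 2,000 ERR cells per well receive DMSO-dissolved compounds by pin tool and incubate 18 h at 37 C; agonist activity is scored from One-Glo luminescence read 30 min post-addition.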

[18] = test system: estrogen-related receptor alpha (ERRalpha) with PGC-1alpha coactivator, human; experiment: qHTS assay to identify small molecule antagonists of the estrogen related receptor signaling pathway with the pleiotropic PPARgamma coactivator (PGC) (AID 1224821; calls by dose curve)
Summary of the method: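 Screening used NTP's PGC/ERR cells, dosed via pin tool with compound in DMSO alongside positive and negative controls. After 18 h at 37 C, One-Glo reagent sat 30 min at room temperature before luminescence detection.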

[19] = qHTS assay to identify small molecule antagonists of the estrogen related receptor signaling pathway with the pleiotropic PPARgamma coactivator (PGC) cell viability counter screen (AID 1224822)
Summary of the method: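 Fluorescence read-out of CellTiter-Fluor after 30 min at 37 C; PGC/ERR cells, 2,000 per well, had been exposed to DMSO-dissolved compounds for 17.5 h following a 6 h pre-incubation.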

CCCOC(=O)c1c(Cl)c(Cl)c(Cl)c(Cl)c1C(=O)OCCC
inactive: Potency [1] | outcome [2] | Potency [3] | Potency [4] | Potency [5] | Potency [6] | Potency [7] | Potency [8]

ClC1=C(Cl)C1(Cl)Cl
inactive: Potency [1] | Potency [9] | outcome [2] | Potency [3] | Potency [10] | Potency [11] | Potency [4] | outcome [12] | Potency [13] | Potency [6]

COC(=O)CC(C(C)=O)C(=O)OC (configuration not stated)
inactive: Potency [1] | Potency [9] | outcome [2] | Potency [14] | Potency [10] | Potency [4] | outcome [12] | Potency [5] | Potency [13] | Potency [6] | Potency [7] | Potency [8]

CCN(CC)C(=O)/C(C#N)=C/c1cc(O)c(O)c([N+](=O)[O-])c1
inactive: Potency [1] | Potency [9] | outcome [2] | Potency [3] | Potency [10] | Potency [4] | outcome [12] | Potency [13] | Potency [6] | Potency [7]

Cc1cc(CCC(=O)OCCOCCOCCOC(=O)CCc2cc(C)c(O)c(C(C)(C)C)c2)cc(C(C)(C)C)c1O
inactive: outcome [2] | Potency [14] | Potency [11] | Potency [4] | outcome [12] | Potency [13] | Potency [6] | Potency [8]

CC(C)(O)c1coc(S(=O)(=O)NC(=O)Nc2c3c(cc4c2CCC4)CCC3)c1
inactive: Potency [1] | Potency [9] | outcome [2] | Potency [3] | Potency [10] | Potency [11] | Potency [4] | outcome [12] | Potency [6] | Potency [7]

Cc1cccc2sc(N)nc12
inactive: Potency [1] | Potency [9] | outcome [2] | Potency [3] | Potency [10] | Potency [11] | Potency [4] | outcome [12] | Potency [5] | Potency [6]

CC1=C2[C@@H]([C@H](C)CC[C@H]2/C=C(\C)C(=O)O)[C@H](O)C1
inactive: Potency [1] | Potency [9] | outcome [2] | Potency [3] | Potency [10] | Potency [11] | Potency [4] | outcome [12] | Potency [13] | Potency [6]

C=C(C)C(=O)OCCC(F)(F)C(F)(F)C(F)(F)C(F)(F)C(F)(F)C(F)(F)F
inactive: Potency [1] | outcome [2] | Potency [3] | Potency [11] | Potency [4] | outcome [12] | Potency [5] | Potency [13] | Potency [6]

CC(CCc1ccc(O)cc1)NCCc1ccc(O)c(O)c1 (configuration not stated)
inactive: Potency [1] | Potency [9] | outcome [2] | Potency [14] | Potency [10] | Potency [11] | Potency [4] | outcome [12] | Potency [5] | Potency [13] | Potency [6] | outcome [15] | Potency [16] | outcome [17] | Potency [18] | outcome [19]

C/C(C=O)=C\c1ccccc1
inactive: Potency [1] | Potency [9] | outcome [2] | Potency [3] | Potency [10] | Potency [11] | Potency [4] | outcome [12] | Potency [5] | Potency [13] | Potency [6] | Potency [8]

CC(C)COC(=O)COc1cc(Cl)c(Cl)cc1Cl
inactive: Potency [1] | Potency [9] | outcome [2] | Potency [3] | Potency [10] | Potency [4] | outcome [12] | Potency [5] | Potency [13] | Potency [6] | Potency [7] | Potency [8]

Cc1c[nH]c2ccccc12
inactive: Potency [1] | Potency [9] | outcome [2] | Potency [3] | Potency [10] | Potency [4] | outcome [12] | Potency [13] | Potency [6] | Potency [8]

CN(C)CC/C=C1\c2ccccc2Sc2ccc(Cl)cc21
inactive: outcome [2] | Potency [3] | Potency [4]

O[C@@H](CNC[C@H](O)[C@H]1CCc2cc(F)ccc2O1)[C@@H]1CCc2cc(F)ccc2O1
inactive: outcome [2] | Potency [3] | Potency [4] | outcome [12]
active: Potency [1] 21.1 µM | Potency [9] 21.3 µM | Potency [11] 23.7 µM | Potency [13] 19 µM | Potency [7] 29.8 µM

CCCCCCC(O)CCCCCCCCCCC(=O)OC (configuration not stated)
inactive: Potency [1] | Potency [9] | outcome [2] | Potency [3] | Potency [4] | Potency [5] | Potency [13] | Potency [6] | Potency [7] | Potency [8]

CCCCCCCCCCCCCOC(=O)CCSCCC(=O)OCCCCCCCCCCCCC
inactive: Potency [1] | Potency [9] | outcome [2] | Potency [3] | activity, negative = cytotoxicity [10] 0.433% [at 19 µM] | activity change, negative = inhibition [11] -3.96% [at 19 µM] | viability change, negative = cytotoxic [4] -10.6% [at 15.8 µM] | activation [12] -14.2% [at 15.8 µM] | activation [5] 4.41% [at 15.8 µM] | activity change, negative = cytotoxicity [13] 10.7% [at 15.8 µM] | activity change, negative = cytotoxicity [6] 3.2% [at 19 µM]

Cc1ccc2c(c1[N+](=O)[O-])C(=O)c1ccccc1C2=O
inactive: Potency [1] | Potency [9] | outcome [2] | Potency [3] | Potency [10] | Potency [11] | Potency [13] | Potency [6]

O=C(c1ccccc1)C1CCC1
inactive: Potency [1] | Potency [9] | outcome [2] | Potency [3] | Potency [10] | Potency [11] | Potency [4] | outcome [12] | Potency [13] | Potency [6] | Potency [7]

Oc1ccc2c(c1)Cc1ccccc1-2
active: Potency [8] 13.7 µM
inactive: Potency [9] | outcome [2] | Potency [3] | Potency [10] | Potency [11] | Potency [4] | outcome [12] | Potency [6] | Potency [7]

Nc1ccc(NC(=O)c2ccc(N)cc2)cc1
inactive: Potency [1] | outcome [2] | Potency [3] | Potency [10] | Potency [11] | Potency [4] | outcome [12] | Potency [6] | Potency [7]

CCOC(=O)c1c(N)sc2c1CCN(Cc1ccccc1)C2
inactive: Potency [1] | outcome [2] | Potency [14] | Potency [10] | Potency [11] | Potency [4] | outcome [12] | Potency [6] | Potency [8]
